Screening data deposited in PubChem by National Center for Advancing Translational Sciences (NCATS).
The list is not random: actives were taken first. Their share in the collection is about 17%.
TDP1 cell CPT = growth inhibition of DT40 Tdp1-/-;hTDP1 cells with camptothecin (screen for TDP1 inhibitors) | chicken DT40 Tdp1-/-;hTDP1 cells + 20 nM CPT, ATP luminescence, 48 h | Potency, µM (titrated, usually from 46.2 µM), inactives show top-dose activity change, negative = growth inhibition, actives largely listed as inhibitors | hit rate 12% among 420,000 | AID 686979; further: on the % scale 0 is the no-effect control and ±100 the full control effect; nearly all actives have a fitted effect of over 55% in size
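Cell growth measured by CellTiter-Glo luminescence after a minimum 48 h, 37 C compound exposure with 20 nM CPT in Tdp1-knockout DT40 cells stably expressing hTDP1, seeded 400/well; qHTS titration format.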
HT1080NT lethal = kills 2HG-producing HT-1080-NT fibrosarcoma cells. HT-1080-NT fibrosarcoma viability, CellTiter-Glo ATP luminescence, 48 h. Potency, µM (titrated, usually from 46.1 µM), for inactives: at the highest dose activity, negative = less viability, usual class: cytotoxic. hit rate 1.6% among 360,000. AID 686970;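 further: NT is the 2HG producing partner of a matched IDH1 knockdown line; 0% = DMSO-treated cells and -100% = media-only wells without cells; nearly all actives have a fitted effect of over 55% in size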
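Read-out is CellTiter-Glo luminescence after 10 minutes at room temperature, following 48 hours' compound treatment of HT-1080-NT cells (750 cells/well, RPMI, 5% FBS, 37 degrees C).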
HT1080 IDH1KD tx = HT-1080 IDH1 knockdown cell toxicity (counter line); HT-1080 IDH1 knockdown viability, ATP luminescence, 48 h; Potency, µM (series often up to 46.1 µM), for inactives: at the top dose activity, negative = toxicity, most hits filed as cytotoxic; hit rate 2% among 360,000; AID 686971;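 further: 0% = DMSO wells and -100% = cell-free medium wells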
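Viability of IDH1-knockdown HT-1080 fibrosarcoma cells was assessed by CellTiter-Glo after 48 h at 37 °C with titrated compound; concentration-effect curves were classified by fit quality and response size.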
HepG2 tox = HepG2 cytotoxicity, counter-screen for TGF-b inhibitors | HepG2 CAGA-GFP viability, ATP luminescence, 18 h | Potency, µM (titrated, usually from 46.1 µM), without a hit: at the highest dose activity change, negative = cytotoxicity, hits mostly cytotoxic | hit rate 0.76% among 410,000
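CellTiter-Glo luminescence gave cytotoxicity after 18 hours at 37 degrees C. The cells were HepG2 CAGA-GFP in 1% FBS DMEM, stimulated with 500 pg/mL TGF-beta after compound addition. %Activity was normalised to no-cell wells (complete cell-killing) and DMSO (no toxicity), and curves were fitted and classified.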
TGFb SMAD3 inh = blocks TGF-b signaling; HepG2 CAGA-GFP TGF-b/SMAD3 reporter, GFP fluorescence, 18 h; TGF-beta stimulated, 500 pg/mL final; Potency, µM (series often up to 46.1 µM), inactives show top-dose activity, negative = inhibition, most hits filed as inhibitors; hit rate 1.2% among 410,000; AID 588855; further: on the % scale 0 is the no-effect control and ±100 the full control effect; nearly all actives have a fitted effect of over 65% in size
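Smad-responsive CAGA-GFP expression was quantified in HEPG2 cells exposed to compounds and 500 pg/mL final TGF-beta for 18 h at 37 degrees C; unstimulated wells defined full inhibition.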
TDP1 cell noCPT = qHTS for Inhibitors of human tyrosyl-DNA phosphodiesterase 1 (TDP1): qHTS in cells in absence of CPT | DT40 Tdp1-/- hTDP1 cells, no CPT, ATP luminescence, 48 h | Potency, µM (doses to about 46.2 µM), for inactives: at the top dose activity change, negative = growth inhibition, actives largely listed as inhibitors | hit rate 15% among 420,000; further: on the % scale 0 is the no-effect control and ±100 the full control effect; nearly all actives have a fitted effect of over 55% in size
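Growth kinetics read by CellTiter-Glo luminescence after ≥48 hr at 37 °C. Cells: DT40 Tdp1-/- stably carrying human TDP1, 400 per well, compound exposure in the absence of CPT (DMSO vehicle).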
Active calls of the source: *; [ ] = another dose, or the depositor's remark. The call rests on the fitted dose curve; in most records, active means well fitted curve in the direction sought with a large enough effect; inconclusive means small, poorly fitted or top-dose-only effect, or another doubt; inactive means no such curve, though single readings can be large; an effect the other way counts as inactive or inconclusive. Potency means the concentration at half of the fitted maximal effect.

For Cc1cccc(C)c1OCC(=O)N(Cc1ccco1)Cc1ccco1 the results were TDP1 cell CPT inconclusive, HepG2 tox -31.1%, TGFb SMAD3 inh 0.0% and TDP1 cell noCPT 23.1µM*.
`O=C(N/N=C/c1ccc[nH]1)c1cc(-c2ccc(Cl)cc2)nc2ccccc12` gave TDP1 cell CPT inconclusive, HT1080NT lethal inconclusive, HT1080 IDH1KD tx inconclusive, HepG2 tox -18.7%, TGFb SMAD3 inh -18.4% and TDP1 cell noCPT 9.2µM*.
O=C1C=CC(=O)N1Cc1ccccc1 was read as TDP1 cell CPT 1.03µM*, HT1080NT lethal 2.59µM*, HT1080 IDH1KD tx 18.4µM*, HepG2 tox -78.4%, TGFb SMAD3 inh inconclusive and TDP1 cell noCPT 2.31µM*.
Screening COc1cc(Cl)c(S(=O)(=O)NCCc2c(C)[nH]c3c(C)cccc23)cc1Cl returned HepG2 tox -61.9% and TGFb SMAD3 inh inconclusive.
For CCN(CC(=O)Nc1c(F)cccc1F)C(=O)C1(c2ccccc2)CC1 the results were TDP1 cell CPT 11.8%, HT1080NT lethal 8.2%, HT1080 IDH1KD tx -3.4%, HepG2 tox 0.0%, TGFb SMAD3 inh -26.8% and TDP1 cell noCPT 11.9%.
Screening Cc1ccc(-n2c(N)c(C(N)=O)sc2=S)c(C)c1 returned TDP1 cell CPT inconclusive, HT1080NT lethal 1.3%, HT1080 IDH1KD tx 0.2%, HepG2 tox -0.5%, TGFb SMAD3 inh inconclusive and TDP1 cell noCPT 25.9µM*.
For CCCn1c(SCC(=O)N2CCN(C(C)=O)CC2)nc2sc3c(c2c1=O)CCC3 the results were TDP1 cell CPT -16.5%, HT1080NT lethal -14.3%, HT1080 IDH1KD tx -7.2%, HepG2 tox -3.5%, TGFb SMAD3 inh -19.1% and TDP1 cell noCPT -18.2%.
C/C(=N/NC(N)=S)c1ccc(Br)s1 was read as TDP1 cell CPT 8.2µM*, HT1080NT lethal inconclusive, HT1080 IDH1KD tx inconclusive, HepG2 tox -17.3%, TGFb SMAD3 inh inconclusive and TDP1 cell noCPT 4.61µM*.
`O=C(C[C@H]1C/C=C/CC[C@@H](Cc2ccc(F)cc2)C(=O)OC[C@H](c2ccccc2)NC1=O)NCCO` gave TDP1 cell CPT -14.5%, HT1080NT lethal 0.0%, HT1080 IDH1KD tx 0.0%, HepG2 tox -8.9%, TGFb SMAD3 inh -0.6% and TDP1 cell noCPT -21.4%.
For Cc1cccc(N2CCN(S(=O)(=O)c3ccc4c(c3)CCCN4C(=O)C3CCC3)CC2C)c1 (stereo unspecified) the results were TDP1 cell CPT inconclusive, HT1080NT lethal 16.8%, HT1080 IDH1KD tx 4.3%, HepG2 tox -15.3%, TGFb SMAD3 inh -3.8% and TDP1 cell noCPT inconclusive.
`CCN(CC)C(=O)c1sc2c(c1C)c(=O)n(CCc1ccccc1)c(=O)n2Cc1cccc(Cl)c1` gave TDP1 cell CPT 23.1µM*, HepG2 tox -22.1%, TGFb SMAD3 inh inconclusive and TDP1 cell noCPT 14.6µM*.
CCOc1ccc(NC(=O)c2cnn3c2NC(C)=C(C(=O)Nc2ccc(Cl)cc2)C3c2ccc(OC)c(OC)c2)cc1 (stereo unspecified) was read as TDP1 cell CPT 23.1µM*, HepG2 tox -18.5%, TGFb SMAD3 inh -23.5% and TDP1 cell noCPT 10.3µM*.
For O=C1CC(c2ccc(Cl)cc2)CC(O)=C1C=NCCO (stereo unspecified) the results were TDP1 cell CPT -2.1%, HT1080NT lethal 15.5%, HT1080 IDH1KD tx 0.3%, HepG2 tox 7.9%, TGFb SMAD3 inh -1.3% and TDP1 cell noCPT -7.6%.
Screening CCOc1ccccc1NC(=O)c1nc(SCc2ccccc2F)ncc1Cl returned TDP1 cell CPT inconclusive, HepG2 tox 6.0%, TGFb SMAD3 inh 7.2% and TDP1 cell noCPT inconclusive.
For Cc1onc(-c2ccccc2)c1-c1csc(N/N=C/c2ccccc2)n1 the results were TDP1 cell CPT inconclusive, HT1080NT lethal -17.1%, HT1080 IDH1KD tx -9.0%, HepG2 tox -20.8%, TGFb SMAD3 inh -12.7% and TDP1 cell noCPT 11.6µM*.
`O=C(CN1CCc2cc3c(cc2C1)OCCCO3)Nc1c(F)cccc1F` gave TDP1 cell CPT 23.1µM*, HT1080NT lethal -7.4%, HT1080 IDH1KD tx -5.6%, HepG2 tox -1.8%, TGFb SMAD3 inh -7.9% and TDP1 cell noCPT inconclusive.
Screening C=CCn1c(SCc2csc(-c3ccc(C)cc3)n2)nnc1-c1ccccc1OC returned TDP1 cell CPT 11.6µM*, HT1080NT lethal -19.7%, HT1080 IDH1KD tx inconclusive, HepG2 tox -11.6%, TGFb SMAD3 inh inconclusive and TDP1 cell noCPT 18.4µM*.
COC(=O)c1ccc(N2CCN(C)CC2)c(NC(=O)COc2ccc(OC)cc2)c1 was read as TDP1 cell CPT 20.6µM*, HT1080NT lethal -5.2%, HT1080 IDH1KD tx -4.9%, HepG2 tox -5.6%, TGFb SMAD3 inh -9.6% and TDP1 cell noCPT -25.2%.
For Cc1cccc(C(C)C)c1NC(=O)C(C)OC(=O)Cc1n[nH]c(=O)c2ccccc12 (stereo unspecified) the results were TDP1 cell CPT -16.9%, HT1080NT lethal 5.6%, HT1080 IDH1KD tx 16.3%, HepG2 tox -13.3%, TGFb SMAD3 inh -0.6% and TDP1 cell noCPT -8.6%.
CC(C)OCCCNC(=O)NC(=O)c1ccc(Cl)cc1 was read as TDP1 cell CPT inconclusive, HT1080NT lethal 2.0%, HT1080 IDH1KD tx 7.2%, HepG2 tox -22.9%, TGFb SMAD3 inh 0.9% and TDP1 cell noCPT 25.9µM*.
`COc1ccc2cc3[n+](cc2c1OC)CCc1cc2c(cc1-3)OCO2` gave TDP1 cell CPT 3.66µM*, HT1080NT lethal inconclusive, HT1080 IDH1KD tx inconclusive, HepG2 tox -21.2%, TGFb SMAD3 inh -6.1% and TDP1 cell noCPT 2.31µM*.
Screening O=C(N/N=C/c1ccc(O)cc1)c1cncc(Br)c1 returned TDP1 cell CPT 1.8%, HT1080NT lethal 19.7%, HT1080 IDH1KD tx 12.8%, HepG2 tox -11.6%, TGFb SMAD3 inh -23.4% and TDP1 cell noCPT 1.2%.
Screening CC1CCCCN1C(=O)c1cccc(NC2=C(Cl)C(=O)N(Cc3ccccc3)C2=O)c1 (stereo unspecified) returned TDP1 cell CPT inconclusive, HT1080NT lethal inconclusive, HT1080 IDH1KD tx inconclusive, HepG2 tox 0.5%, TGFb SMAD3 inh inconclusive and TDP1 cell noCPT inconclusive.
`CC(=O)c1c(C)[nH]c(C(=O)CN2CCN(S(=O)(=O)c3ccc(C(C)C)cc3)CC2)c1C` gave TDP1 cell CPT 14.6µM*, HT1080NT lethal -5.8%, HT1080 IDH1KD tx -9.8%, HepG2 tox -17.1%, TGFb SMAD3 inh -24.4% and TDP1 cell noCPT 10.3µM*.
